# Laboratory results reported in PubChem BioAssay.
# Calls of active or inactive are those of the source.
# Experiments:
# [1] = tested on: Human papillomavirus type 1a protein E7 (residues 44-93); test: HPV1a E7 fragment binders on microarrays, primary screen, biochemical, small-molecule microarray, residues 44-93, 635 nm fluorescence (AID 1108); conditions: small-molecule microarray binding, fluorescence 635 nm; higher = more signal;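 also: E7 fragment applied at 1 µg/mL in TBST for 1 h at 4 C; score combines spot fluorescence with its signal to noise ratio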
# [2] = modulators of HCV replicon luciferase signal, primary screen, HCV replication inhibitor project, Huh7 cells, luciferase reporter (AID 1109); conditions: 48 h, higher = more signal;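 also: huh7 hepatoma cells harbouring a luciferase neomycin HCV replicon reporter; luciferase luminescence as measure of HCV replicon replication; test concentration not given here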
# [3] = target: Left-right determination factor 2 (Homo sapiens) (UniProt O00292); test: LEFTY2 binders on small-molecule microarrays, primary screen, biochemical, small-molecule microarray, 635 nm fluorescence scan (AID 1110); conditions: LEFTY2 binding, higher = more signal
# [4] = target: Calmodulin-1 (Homo sapiens) (UniProt P0DP23); test: CALM1 binders on microarrays, EGTA buffer, profiling panel, biochemical, small-molecule microarray, Cy5-labelled CALM1 (AID 1111); conditions: Cy5-CALM1 binding fluorescence, higher = more signal;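 also: labelled calmodulin applied in Tris saline Tween buffer holding calcium plus EGTA and DTT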
# [5] = target: Calmodulin-1 (Homo sapiens) (UniProt P0DP23); test: calcium-bound CALM1 binders on microarrays, profiling panel, artefact control for SMM control-protein annotation, biochemical, small-molecule microarray, Cy5-labelled CALM1, plus calcium (AID 1112); conditions: Cy5-CALM1 binding fluorescence, higher = more signal;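 also: score merges spot fluorescence with signal to noise from triplicate slides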
# [6] = small-molecule microarray binders of probe aWnt5a, primary screen, biochemical, biotinylated probe, 635/667 nm fluorescence (AID 1113); conditions: higher = more signal;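 also: score merges 667 nm fluorescence intensity with signal-to-noise per printed feature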
# [7] = small-molecule microarray binders of probe aShh, primary screen, biochemical, biotinylated probe, 635/667 nm fluorescence (AID 1114); conditions: higher = more signal;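 also: probe is biotin-labelled aShh protein from a stem cell growth factor screen; measures binding of labelled protein to compounds printed on the slide; score merges feature fluorescence at 667 nm with signal-to-noise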
# [8] = small-molecule microarray binders of probe aNog, primary screen, biochemical, biotinylated probe, 635/667 nm fluorescence (AID 1115); conditions: higher = more signal;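 also: probe is biotinylated aNog protein used at 0.15 µg/mL for 1 h at 4 C; z-score combines 667 nm fluorescence of each spot with its signal to noise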
# [9] = target: Torsin-1A-interacting protein 1 (Homo sapiens) (UniProt Q5JTV8); test: LAP1 binders from COS7 cell lysate, primary screen, small-molecule microarray, 635/667 nm fluorescence (AID 1116); conditions: COS7-hLAP1 lysate binding, 635 nm fluorescence, higher = more signal
# [10] = target: Alpha-bungarotoxin (Bungarus multicinctus) (UniProt P60615); test: alpha-bungarotoxin binders on microarray, profiling panel, artefact control for SMM control protein annotation, biochemical, small-molecule microarray, Alexa647 label, 635/667 nm fluorescence (AID 1117); conditions: alpha-BTX-A647 binding fluorescence, higher = more signal
# Albumin (Bos taurus) = Albumin (Bos taurus) (UniProt P02769); test: bovine serum albumin binders on microarray, profiling panel, artefact control for SMM control protein annotation, biochemical, small-molecule microarray, Alexa647 label, 635/667 nm fluorescence (AID 1118); conditions: BSA-A647 binding, fluorescence 635 nm, higher = more signal;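 also: score merges 667 nm emission intensity and signal-to-noise per printed compound spot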
# [11] = small-molecule microarray binders of probe aXIP, primary screen, biochemical, NeuroSMM set, 635/667 nm fluorescence (AID 1119); conditions: higher = more signal, called active from +8 up or from −8 down;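 also: probe is the protein aXip251-270 applied at 1 µg/mL to compound-printed slides; binding of probe to printed compounds measured as 667 nm fluorescence plus signal to noise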
# [12] = small-molecule binders of probe aNOTCH3, primary screen, biochemical, small-molecule microarray, 635/667 nm fluorescence (AID 1120); conditions: higher = more signal;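 also: probe is a biotin-tagged antibody raised against NOTCH3 rather than NOTCH3 protein; score merges spot fluorescence near 667 nm with spot signal to noise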
# [13] = small-molecule binders of probe aNOTCH2, primary screen, biochemical, small-molecule microarray, 635/667 nm fluorescence (AID 1121); conditions: higher = more signal;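 also: score merges feature fluorescence read at 667 nm with its signal to noise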
# [14] = target: Carbonic anhydrase 2 (Homo sapiens) (UniProt P00918); test: CAII small-molecule binders, profiling panel, biochemical, small-molecule microarray, Alexa647-labelled CAII (AID 1122); conditions: CAII-A647 binding fluorescence, higher = more signal
# [15] = COS7 lysate on small-molecule microarray, probe aHis, 635 nm (AID 1123); conditions: COS7 cell lysate, fluorescence, higher = more signal;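 also: z-score combines 667nm fluorescence intensity with signal-to-noise per printed compound spot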
# [16] = compound binding in COS7 lysate, probe aLAP1, primary screen, cell lysate, small-molecule microarray (AID 1124); conditions: probe aLAP1, fluorescence, higher = more signal;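 also: lysate comes from COS7 cells expressing LAP1 and is applied at 0.3 µg/mL; score merges spot fluorescence near 667 nm with signal-to-noise over triplicate slides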
# Sam68 (KHDRBS1) = test: Sam68 small-molecule binders, primary screen, biochemical, small-molecule microarray, 635 nm fluorescence (AID 1125); conditions: small-molecule microarray binding, higher = more signal;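 also: score merges 667 nm channel intensity with signal to noise over triplicate slides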
# [17] = tested on: Chordin-like protein 2 (CHRDL2); test: CHRDL2 small-molecule binders, primary screen, biochemical, small-molecule microarray, 635 nm fluorescence (AID 1126); conditions: small-molecule microarray binding, fluorescence 635 nm; higher = more signal;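 also: printed compound slides probed with Chrdl2 protein at 4 µg/mL for 1 h at 4 C; score merges 667 nm emission intensity with signal to noise over three replicate slides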
# [18] = target: Concanavalin-A (Canavalia ensiformis) (UniProt P02866); test: ConA small-molecule binders, primary screen, artefact control for SMM control protein annotation, biochemical, small-molecule microarray, Alexa647 label, 635 nm (AID 1127); conditions: ConA-A647 binding fluorescence, higher = more signal;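 also: z combines 667 nm emission intensity with signal-to-noise across three replicate slides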
# Concanavalin-A (Canavalia ensiformis), sequence (P02866 whole entry, looked up): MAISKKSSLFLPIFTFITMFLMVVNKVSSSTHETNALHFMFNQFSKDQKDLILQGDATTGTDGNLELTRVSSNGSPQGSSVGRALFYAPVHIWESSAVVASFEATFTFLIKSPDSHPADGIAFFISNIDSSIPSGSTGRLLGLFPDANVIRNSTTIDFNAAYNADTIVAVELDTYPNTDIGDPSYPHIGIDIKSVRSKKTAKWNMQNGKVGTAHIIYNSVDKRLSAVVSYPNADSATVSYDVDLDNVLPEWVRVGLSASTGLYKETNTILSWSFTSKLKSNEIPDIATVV
# Left-right determination factor 2 (Homo sapiens), sequence (O00292 whole entry, looked up): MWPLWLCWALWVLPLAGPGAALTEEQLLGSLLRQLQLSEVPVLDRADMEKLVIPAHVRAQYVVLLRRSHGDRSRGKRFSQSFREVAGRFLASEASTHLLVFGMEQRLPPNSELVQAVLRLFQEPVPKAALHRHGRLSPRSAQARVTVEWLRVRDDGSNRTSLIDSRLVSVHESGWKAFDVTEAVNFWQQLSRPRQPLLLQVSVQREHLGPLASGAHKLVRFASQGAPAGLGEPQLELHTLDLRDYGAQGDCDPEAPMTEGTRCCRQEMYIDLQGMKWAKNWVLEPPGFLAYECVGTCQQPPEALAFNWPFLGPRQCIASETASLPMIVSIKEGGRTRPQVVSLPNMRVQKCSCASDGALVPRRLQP
# Torsin-1A-interacting protein 1 (Homo sapiens), sequence (Q5JTV8 whole entry, looked up): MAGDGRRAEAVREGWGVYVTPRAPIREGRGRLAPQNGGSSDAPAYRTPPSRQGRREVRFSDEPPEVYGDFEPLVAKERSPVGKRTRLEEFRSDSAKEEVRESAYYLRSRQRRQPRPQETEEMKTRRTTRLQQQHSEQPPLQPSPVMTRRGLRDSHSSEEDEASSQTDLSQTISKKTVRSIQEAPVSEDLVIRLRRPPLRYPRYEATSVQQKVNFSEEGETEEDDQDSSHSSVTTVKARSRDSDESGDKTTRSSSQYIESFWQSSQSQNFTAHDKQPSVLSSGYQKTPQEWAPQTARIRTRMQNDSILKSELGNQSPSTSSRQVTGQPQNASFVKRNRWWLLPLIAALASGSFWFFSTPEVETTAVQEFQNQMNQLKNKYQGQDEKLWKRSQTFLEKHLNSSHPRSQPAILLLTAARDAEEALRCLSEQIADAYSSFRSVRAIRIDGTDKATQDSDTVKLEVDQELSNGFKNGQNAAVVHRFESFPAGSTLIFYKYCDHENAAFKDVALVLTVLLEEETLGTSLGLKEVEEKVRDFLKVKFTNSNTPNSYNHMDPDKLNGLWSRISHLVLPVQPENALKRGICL
# Albumin (Bos taurus), sequence (P02769 whole entry, looked up): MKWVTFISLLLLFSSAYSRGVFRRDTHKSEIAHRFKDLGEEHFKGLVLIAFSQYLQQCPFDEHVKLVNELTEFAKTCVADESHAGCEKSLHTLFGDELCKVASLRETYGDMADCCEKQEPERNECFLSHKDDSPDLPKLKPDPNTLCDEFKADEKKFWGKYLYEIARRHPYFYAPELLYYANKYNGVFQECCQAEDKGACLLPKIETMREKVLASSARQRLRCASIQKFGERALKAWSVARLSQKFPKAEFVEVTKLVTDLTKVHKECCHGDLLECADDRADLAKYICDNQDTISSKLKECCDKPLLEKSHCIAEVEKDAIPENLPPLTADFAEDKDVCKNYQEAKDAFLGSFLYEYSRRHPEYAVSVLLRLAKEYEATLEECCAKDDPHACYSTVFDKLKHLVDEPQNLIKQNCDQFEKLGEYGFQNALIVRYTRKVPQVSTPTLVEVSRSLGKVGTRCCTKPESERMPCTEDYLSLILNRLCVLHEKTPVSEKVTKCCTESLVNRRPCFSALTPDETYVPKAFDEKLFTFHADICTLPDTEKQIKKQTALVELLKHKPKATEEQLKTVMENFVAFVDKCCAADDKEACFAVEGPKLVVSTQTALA
# Alpha-bungarotoxin (Bungarus multicinctus), sequence (P60615 whole entry, looked up): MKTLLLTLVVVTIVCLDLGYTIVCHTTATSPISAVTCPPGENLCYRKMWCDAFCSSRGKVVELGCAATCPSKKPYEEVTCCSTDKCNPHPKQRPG
smiles,measurement,setting,value
CC(CCN1CCCc2nc(C)c(C)cc21)=NOC(C)CN1CCCCc2nc(C)c(C)cc21 (stereo not given),composite z-score,[1],1.35
same,z-score,[2],-1.66
same,composite z-score,[3],0.984
same,composite z-score,[4],0.341
same,composite z-score,[5],-0.568
same,composite z-score,[6],0.159
same,composite z-score,[7],0.689
same,composite z-score,[8],0.57
same,composite z-score,[9],0.436
same,composite z-score,[10],0.714
same,composite z-score,Albumin (Bos taurus),-0.0931
same,composite Z-score,[11],1.62 (inactive)
same,composite z-score,[12],0.539
same,composite z-score,[13],0.101
same,composite z-score,[14],0.618
same,composite z-score,[15],0.84
same,composite z-score,[16],0.247
same,composite z-score,Sam68 (KHDRBS1),1.3
same,composite z-score,[17],1.06
same,composite z-score,[18],1.01
O=c1n(-c2ccccc2)c(=O)n2n1CC[C@@H]1C(=NOCc3ccccc3)[C@H]3O[C@H]3[C@@H](O)[C@@H]12,composite z-score,[1],0.0398
same,z-score,[2],-2.05
same,composite z-score,[3],0.582
same,composite z-score,[4],-0.608
same,composite z-score,[5],-0.879
same,composite z-score,[6],-0.164
same,composite z-score,[7],-0.0035
same,composite z-score,[8],-0.113
same,composite z-score,[9],0.0741
same,composite z-score,[10],1.55
same,composite z-score,Albumin (Bos taurus),-0.101
same,composite Z-score,[11],0.371 (inactive)
same,composite z-score,[12],-0.179
same,composite z-score,[13],-0.189
same,composite z-score,[14],0.745
same,composite z-score,[15],-0.539
same,composite z-score,[16],-0.289
same,composite z-score,Sam68 (KHDRBS1),-0.712
same,composite z-score,[17],-0.0034
same,composite z-score,[18],-0.073
CC(C)CON=C1C[C@@H](O)[C@@H](O)[C@@H]2[C@@H]3C(=O)N(Cc4ccc5c(c4)OCO5)C(=O)[C@@H]3CC[C@H]12,composite z-score,[1],1.33
same,z-score,[2],-1.24
same,composite z-score,[3],0.375
same,composite z-score,[4],-0.382
same,composite z-score,[5],-0.576
same,composite z-score,[6],0.0044
same,composite z-score,[7],-0.291
same,composite z-score,[8],-0.467
same,composite z-score,[9],0.54
same,composite z-score,[10],0.411
same,composite z-score,Albumin (Bos taurus),0.768
same,composite Z-score,[11],-0.275 (inactive)
same,composite z-score,[12],-0.0288
same,composite z-score,[13],-0.115
same,composite z-score,[14],0.625
same,composite z-score,[15],0.676
same,composite z-score,[16],-0.358
same,composite z-score,Sam68 (KHDRBS1),1.34
same,composite z-score,[17],0.0987
same,composite z-score,[18],0.957
CO[C@@H]1COC(=O)CC=C[C@@H](C)[C@@H]2C=C[C@H](O)[C@@H](COC(=O)CC=C[C@H]1C)O2,composite z-score,[1],-0.913
same,z-score,[2],0.0581
same,composite z-score,[3],1.5
same,composite z-score,[4],-1.12
same,composite z-score,[5],-2.14
same,composite z-score,[6],-0.224
same,composite z-score,[7],-0.0146
same,composite z-score,[8],-0.349
same,composite z-score,[9],0.27
same,composite z-score,[10],0.149
same,composite z-score,Albumin (Bos taurus),-0.806
same,composite Z-score,[11],0.718 (inactive)
same,composite z-score,[12],-0.124
same,composite z-score,[13],-0.166
same,composite z-score,[14],-0.257
same,composite z-score,[15],-1.01
same,composite z-score,[16],0.146
same,composite z-score,Sam68 (KHDRBS1),0.141
same,composite z-score,[17],1.14
same,composite z-score,[18],-0.629
